Data from PubChem BioAssay (Tox21).
Where “and” joins values, the source holds several entries; their conditions need not be identical. Identical values can stand only once. Records with an inconclusive call do not appear. Where a call stands in place of a potency, no number is given. More than one record can exist for a structure, and the calls need not agree. Calls of active or inactive are those of the source. Unless noted, calls follow the shape of the dose curve; as a rule, active = well fitted curve in the direction sought with a large enough effect in the repeat runs; inconclusive = weak or mixed curves; inactive = no such curve, though single readings can be large; an effect the other way counts as inactive or inconclusive.

Legend:
[1] = qHTS assay to identify aromatase inhibitors - cell viability counter screen (AID 743084);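 also: cells stimulated with testosterone during compound exposure; nearly all actives have a fitted effect of over 55% in size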; also: potency is read from the fitted curve at half-maximal effect
[2] = qHTS assay to identify small molecule that activate the aryl hydrocarbon receptor (AhR) signaling pathway - cell viability counter screen (AID 743086);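 also: HepG2 liver cells carrying the AhR DRE luciferase reporter; series mostly up to about 70 µM; nearly all actives have a fitted effect of over 45% in size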
Outline: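 HepG2-AhR-luc (HG2L7.5c1) cells, 4000/well, were preincubated 5 h at 37C, exposed to compound in qHTS format for 24 hr at 37C, then given CellTiter-Fluor for 30 min; viability was read as fluorescence in the reporter wells.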

[3] = target: Peroxisome proliferator-activated receptor gamma (Homo sapiens) (UniProt P37231); assay: qHTS assay to identify small molecule agonists of the peroxisome proliferator-activated receptor gamma (PPARg) signaling pathway (AID 743094; active = well fitted activation curve with a large enough effect in the signal ratio in the repeat runs, not every such curve was filed as active; the % refers to the signal ratio)
Peroxisome proliferator-activated receptor gamma (Homo sapiens), sequence (P37231 whole entry, looked up): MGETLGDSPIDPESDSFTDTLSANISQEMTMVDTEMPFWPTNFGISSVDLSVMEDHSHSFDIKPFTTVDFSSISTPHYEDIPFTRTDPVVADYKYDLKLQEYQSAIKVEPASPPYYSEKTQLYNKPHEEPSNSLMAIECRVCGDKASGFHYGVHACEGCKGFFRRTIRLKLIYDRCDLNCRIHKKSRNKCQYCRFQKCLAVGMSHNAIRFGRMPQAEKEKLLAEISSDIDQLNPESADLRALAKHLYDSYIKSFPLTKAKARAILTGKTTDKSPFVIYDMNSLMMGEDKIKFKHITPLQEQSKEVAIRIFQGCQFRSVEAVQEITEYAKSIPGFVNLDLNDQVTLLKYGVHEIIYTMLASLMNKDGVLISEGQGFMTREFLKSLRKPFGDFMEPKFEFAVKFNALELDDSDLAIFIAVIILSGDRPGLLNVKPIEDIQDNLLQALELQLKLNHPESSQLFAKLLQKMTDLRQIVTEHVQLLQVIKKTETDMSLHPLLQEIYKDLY
Outline: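 Cells from the PPARg UAS-bla HEK293H line are plated and incubated 5 h at 37C. Compounds in DMSO are pinned in and left 17 h at 37C. LiveBLAzer B/G substrate is then added for 1 h at room temperature before fluorescence is measured.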

[4] = qHTS assay to identify small molecule antagonists of the peroxisome proliferator-activated receptor gamma (PPARg) signaling pathway - cell viability counter screen (AID 743194); also: nearly all actives have a fitted effect of over 55% in size
Outline: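 PPARg-UAS-bla HEK293H cells were plated, rested 5 h at 37 C, then treated with compounds plus rosiglitazone (50 nM final) for 17 h at 37 C; viability was then read by CellTiter-Glo luminescence after 30 min at room temperature.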

[5] = qHTS assay for small molecule agonists of the antioxidant response element (ARE) signaling pathway - cell viability counter screen (AID 743203; calls by dose curve; also: nearly all actives have a fitted effect of over 55% in size)
Outline: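 Cytotoxicity was tested in parallel with the ARE reporter screen. ARE-bla HepG2 cells were exposed to compounds for 16 hrs, and viability was taken from CellTiter-Glo luminescence.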

[6] = qHTS assay for small molecule activators of the heat shock response signaling pathway - cell viability counter screen (AID 743209); also: nearly all actives have a fitted effect of over 50% in size
Outline: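 Cytotoxicity counter screen run in parallel with the HSE beta-lactamase reporter, using the same wells. HeLa HSE-bla cells received compound for 5 h at 37 C; ATP-based CellTiter-Glo luminescence was measured after 30 min at room temperature.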

[7] = qHTS assay for small molecule activators of the heat shock response signaling pathway (AID 743210; active = well fitted activation curve with a large enough effect in the signal ratio in the repeat runs, with a control signal flat, not every such curve was filed as active; the % refers to the signal ratio;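 also: HeLa cells with beta-lactamase reporter driven by heat shock elements; series mostly up to about 63 µM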)
Outline: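 Activation of heat shock element-controlled beta-lactamase expression is measured in HeLa cells by LiveBLAzer FRET fluorescence, with compound exposure lasting 5 h at 37 C and substrate loading 2.5 h at room temperature.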

[8] = qHTS assay to identify small molecule agonists of the peroxisome proliferator-activated receptor delta (PPARd) signaling pathway - cell viability counter screen (AID 743211); also: nearly all actives have a fitted effect of over 55% in size; also: potency is read from the fitted curve at half-maximal effect
Outline: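 qHTS cell viability: PPARd-bla HEK293H; 17 h cpd, 37C; CellTiter-Glo, luminescence at 30 min RT.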

[9] = target: Peroxisome proliferator-activated receptor delta (Homo sapiens) (UniProt Q03181); assay: qHTS assay to identify small molecule agonists of the peroxisome proliferator-activated receptor delta (PPARd) signaling pathway (AID 743212; calls by dose curve)
Peroxisome proliferator-activated receptor delta (Homo sapiens), sequence (Q03181 whole entry, looked up): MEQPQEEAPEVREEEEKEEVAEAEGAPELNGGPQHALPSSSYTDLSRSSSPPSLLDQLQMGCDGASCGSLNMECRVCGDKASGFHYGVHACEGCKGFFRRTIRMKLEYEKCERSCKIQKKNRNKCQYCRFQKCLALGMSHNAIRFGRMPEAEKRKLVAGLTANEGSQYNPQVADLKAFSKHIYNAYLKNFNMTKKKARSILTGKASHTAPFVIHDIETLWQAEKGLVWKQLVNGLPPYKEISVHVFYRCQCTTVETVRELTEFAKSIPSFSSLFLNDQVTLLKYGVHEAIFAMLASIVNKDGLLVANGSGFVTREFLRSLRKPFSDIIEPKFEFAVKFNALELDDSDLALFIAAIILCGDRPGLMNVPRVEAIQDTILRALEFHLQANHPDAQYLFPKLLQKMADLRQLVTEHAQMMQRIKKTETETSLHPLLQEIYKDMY
Outline: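 Cells expressing a UAS-driven beta-lactamase reporter (PPARd-bla HEK293H) were given test compounds after a 5 h settle and kept at 37 C. Reporter activity was then measured as FRET fluorescence using LiveBLAzer B/G substrate.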

[10] = qHTS assay to identify small molecule antagonists of the peroxisome proliferator-activated receptor delta (PPARd) signaling pathway - cell viability counter screen (AID 743213); also: nearly all actives have a fitted effect of over 50% in size
Outline: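 PPARd-bla HEK293H cells (3000/well) got compound plus 300 nM L165041 agonist for 17 h at 37 C. Viability in the same wells came from CellTiter-Glo luminescence after 30 min at room temperature.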

[11] = qHTS assay to identify small molecule agonists of the farnesoid-X-receptor (FXR) signaling pathway - cell viability counter screen (AID 743218); also: nearly all actives have a fitted effect of over 45% in size
Outline: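 Cells were seeded, left 5 h at 37 C and 5% CO2, then dosed with compound in DMSO for 16 h. After the beta-lactamase FRET read, CellTiter-Glo was added and luminescence measured 30 min later.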

[12] = qHTS assay to identify small molecule antagonists of the farnesoid-X-receptor (FXR) signaling pathway - cell viability counter screen (AID 743221; active = well fitted cell-killing curve with a large enough effect in the repeat runs, not every such curve was filed as active; also: nearly all actives have a fitted effect of over 50% in size)
Outline: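 After a 5 h settling period, FXR-bla HEK 293T cells receive compound and chenodeoxycholic acid (50 uM final) and incubate 16 h at 37 C; CellTiter-Glo luminescence, read after 30 min at room temperature, reports cell viability.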

[13] = qHTS assay for small molecule agonists of the antioxidant response element (ARE) signaling pathway (AID 743202; active = well fitted activation curve with a large enough effect in the signal ratio in the repeat runs, not every such curve was filed as active; the % refers to the signal ratio)
Outline: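 Steps: seed ARE-bla HepG2 cells (2,000/well); incubate 5 h at 37 C; add compounds by pin tool; incubate 16 h at 37 C; add FRET substrate; read fluorescence after 2 h at RT.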

[14] = target: Peroxisome proliferator-activated receptor delta (Homo sapiens) (UniProt Q03181); assay: qHTS assay to identify small molecule antagonists of the peroxisome proliferator-activated receptor delta (PPARd) signaling pathway (AID 743215; active = well fitted inhibition curve with a large enough effect in the signal ratio in the repeat runs, not every such curve was filed as active; the % refers to the signal ratio;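 also: cells stimulated with agonist L165041 at 300 nM final during compound exposure; series mostly up to about 62 µM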)
Outline: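 Cells: HEK293H with a UAS-driven beta-lactamase reporter responsive to PPARd. Compounds were co-added with L165041 (300 nM, final) and incubated 17 h at 37 C before a 2 h room-temperature FRET substrate step and fluorescence reading.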

[15] = target: Bile acid receptor (Homo sapiens) (UniProt Q96RI1); assay: qHTS assay to identify small molecule antagonists of the farnesoid-X-receptor (FXR) signaling pathway (AID 743217; active = well fitted inhibition curve with a large enough effect in the signal ratio in the repeat runs, not every such curve was filed as active; the % refers to the signal ratio)
Bile acid receptor (Homo sapiens), sequence (Q96RI1 whole entry, looked up): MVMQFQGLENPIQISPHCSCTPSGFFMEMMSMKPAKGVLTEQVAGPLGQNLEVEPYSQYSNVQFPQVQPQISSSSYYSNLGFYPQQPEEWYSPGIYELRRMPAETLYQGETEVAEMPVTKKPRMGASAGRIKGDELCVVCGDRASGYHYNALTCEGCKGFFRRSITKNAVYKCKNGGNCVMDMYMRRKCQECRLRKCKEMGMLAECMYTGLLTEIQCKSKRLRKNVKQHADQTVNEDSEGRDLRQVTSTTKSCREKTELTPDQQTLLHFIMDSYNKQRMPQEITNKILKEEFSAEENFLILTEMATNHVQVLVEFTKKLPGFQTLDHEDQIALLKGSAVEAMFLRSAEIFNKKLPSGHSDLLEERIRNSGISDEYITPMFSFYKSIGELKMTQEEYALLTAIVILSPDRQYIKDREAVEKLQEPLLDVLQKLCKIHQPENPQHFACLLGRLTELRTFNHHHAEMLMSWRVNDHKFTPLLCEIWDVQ
Outline: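 Cells carrying a UAS-driven beta-lactamase reporter (GeneBLAzer FXR-UAS-bla HEK 293T) were plated and rested 5 h at 37 °C. Compounds in DMSO were added alongside chenodeoxycholic acid agonist at 50 uM final and left 16 h at 37 °C before FRET substrate readout.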

[16] = target: Bile acid receptor (Homo sapiens) (UniProt Q96RI1); assay: qHTS assay to identify small molecule agonists of the farnesoid-X-receptor (FXR) signaling pathway (AID 743220; active = well fitted activation curve with a large enough effect in the signal ratio in the repeat runs, not every such curve was filed as active; the % refers to the signal ratio)
Outline: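 FXR-UAS-bla HEK 293T cells carrying a UAS-driven beta-lactamase reporter were plated for 5 h at 37C/5% CO2, then exposed to DMSO-dissolved Tox21 10K compounds for 16 h at 37C. A LiveBLAzer B/G FRET substrate was loaded for 2 h at room temperature before fluorescence reading.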

[17] = target: Vitamin D3 receptor (Homo sapiens) (UniProt P11473); assay: qHTS assay to identify small molecule agonists of the vitamin D receptor (VDR) signaling pathway (AID 743222; calls by dose curve)
Vitamin D3 receptor (Homo sapiens), sequence (P11473 whole entry, looked up): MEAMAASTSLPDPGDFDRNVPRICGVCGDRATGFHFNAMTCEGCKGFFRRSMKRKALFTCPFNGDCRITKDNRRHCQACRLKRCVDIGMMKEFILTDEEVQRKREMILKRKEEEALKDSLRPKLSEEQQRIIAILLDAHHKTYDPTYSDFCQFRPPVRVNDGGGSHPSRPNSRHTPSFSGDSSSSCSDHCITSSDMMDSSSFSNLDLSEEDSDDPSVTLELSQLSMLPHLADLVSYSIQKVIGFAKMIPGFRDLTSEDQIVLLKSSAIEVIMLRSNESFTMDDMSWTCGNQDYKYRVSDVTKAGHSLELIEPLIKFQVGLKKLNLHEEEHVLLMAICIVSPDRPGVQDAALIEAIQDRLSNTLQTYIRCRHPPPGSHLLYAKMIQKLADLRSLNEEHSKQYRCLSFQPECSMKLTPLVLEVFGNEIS
Outline: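 Cells carrying a VDR-driven beta-lactamase reporter are seeded at 2,000 per well and rested 4 h. Compounds in DMSO are added for 16 h at 37C, and FRET substrate fluorescence is measured after 2 h at room temperature.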

[18] = target: Vitamin D3 receptor (Homo sapiens) (UniProt P11473); assay: qHTS assay to identify small molecule antagonists of the vitamin D receptor (VDR) signaling pathway (AID 743223; active = well fitted inhibition curve with a large enough effect in the signal ratio in the repeat runs, not every such curve was filed as active; the % refers to the signal ratio)
Outline: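 Reporter line VDR-bla; stimulus 1alpha,25-(OH)2 vitamin D3, 3 nM final; compound co-addition, 16 h 37C/5% CO2; LiveBLAzer B/G substrate 2 h RT; fluorescence intensity.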

[19] = target: Peroxisome proliferator-activated receptor gamma (Homo sapiens) (UniProt P37231); assay: qHTS assay to identify small molecule antagonists of the peroxisome proliferator-activated receptor gamma (PPARg) signaling pathway (AID 743191; calls by dose curve; also: series mostly up to about 63 µM; nearly all actives have a fitted effect of over 30% in size)
Outline: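 GeneBLAzer PPARg UAS-bla HEK293H cells carrying a UAS-driven beta-lactamase reporter were plated at 3000 cells/well, preincubated 5 h at 37C, then given compound for 17 h at 37C; LiveBLAzer B/G FRET substrate was read after 1 h at room temperature.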

[20] = target: Aryl hydrocarbon receptor (Homo sapiens) (UniProt P35869); assay: qHTS assay to identify small molecule that activate the aryl hydrocarbon receptor (AhR) signaling pathway (AID 743085);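 also: HG2L7.5c1 human HepG2 liver cells with stably integrated DRE-driven firefly reporter; series mostly up to about 70 µM; nearly all actives have a fitted effect of over 15% in size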
Aryl hydrocarbon receptor (Homo sapiens), sequence (P35869 whole entry, looked up): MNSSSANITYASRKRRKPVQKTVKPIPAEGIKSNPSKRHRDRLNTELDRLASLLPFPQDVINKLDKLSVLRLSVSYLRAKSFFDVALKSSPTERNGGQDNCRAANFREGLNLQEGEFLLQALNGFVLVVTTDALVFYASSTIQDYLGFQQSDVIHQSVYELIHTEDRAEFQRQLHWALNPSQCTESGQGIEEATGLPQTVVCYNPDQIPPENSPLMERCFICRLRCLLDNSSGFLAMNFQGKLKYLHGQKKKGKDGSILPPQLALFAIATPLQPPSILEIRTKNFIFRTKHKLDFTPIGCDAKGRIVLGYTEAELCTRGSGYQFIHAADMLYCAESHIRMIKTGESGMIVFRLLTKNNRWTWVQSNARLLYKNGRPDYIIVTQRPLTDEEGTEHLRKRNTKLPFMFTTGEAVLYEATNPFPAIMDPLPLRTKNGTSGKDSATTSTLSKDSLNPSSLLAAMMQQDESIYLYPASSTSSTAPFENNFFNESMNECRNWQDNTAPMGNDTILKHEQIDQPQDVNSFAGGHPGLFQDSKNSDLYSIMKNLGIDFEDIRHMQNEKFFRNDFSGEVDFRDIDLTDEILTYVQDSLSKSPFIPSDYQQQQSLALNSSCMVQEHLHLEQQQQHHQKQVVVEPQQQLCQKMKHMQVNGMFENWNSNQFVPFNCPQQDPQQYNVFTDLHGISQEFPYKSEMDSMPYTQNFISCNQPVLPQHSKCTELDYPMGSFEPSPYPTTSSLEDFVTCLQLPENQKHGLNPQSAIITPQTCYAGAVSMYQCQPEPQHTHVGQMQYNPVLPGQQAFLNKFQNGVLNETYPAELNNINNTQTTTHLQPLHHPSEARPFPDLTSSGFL
Outline: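 AhR agonist activity is inferred from enhanced light output of a DRE-controlled firefly luciferase reporter in HepG2 cells, measured with ONE-Glo following 24 h treatment at 37C.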

Structure (SMILES): Nc1c2c(nc3ccccc13)CCCC2O (centres undefined)
- Potency [1]: inactive
- Potency [2]: inactive
- outcome [3]: inactive
- outcome [4]: inactive
- Potency [5]: inactive
- outcome [6]: inactive
- outcome [7]: inactive
- Potency [8]: inactive
- outcome [9]: inactive
- Potency [10]: inactive
- Potency [11]: inactive
- Potency [12]: inactive

Structure (SMILES): CCS(=O)(=O)c1ccc(OC)c(C(=O)OC)c1
- outcome [4]: inactive
- Potency [13]: inactive
- Potency [5]: inactive
- outcome [6]: inactive
- outcome [7]: inactive
- Potency [8]: inactive
- outcome [9]: inactive
- Potency [10]: inactive
- Potency [14]: inactive
- outcome [15]: inactive
- Potency [11]: inactive
- outcome [16]: inactive
- Potency [12]: inactive

Structure (SMILES): CN(C)CCCSc1ccccc1NC(=O)/C=C/c1ccccc1
- Potency [1]: inactive
- Potency [2]: inactive
- outcome [4]: inactive
- Potency [13]: inactive
- Potency [5]: inactive
- outcome [6]: inactive
- outcome [7]: inactive
- Potency [8]: inactive
- Potency [10]: inactive
- Potency [12]: inactive
- outcome [17]: inactive
- outcome [18]: inactive

Structure (SMILES): COC(=O)C1=C(C)NC(C)=C(C(=O)OC)C1c1ccccc1[N+](=O)[O-]
- Potency [1]: inactive and 54.5 µM (active)
- Potency [2]: inactive
- Potency [19]: inactive
- outcome [4]: inactive
- Potency [13]: inactive
- Potency [5]: inactive
- outcome [6]: inactive
- outcome [7]: inactive
- Potency [8]: 49 µM (active) and inactive
- outcome [9]: inactive
- Potency [10]: inactive
- outcome [15]: inactive
- Potency [11]: inactive
- Potency [12]: inactive
- outcome [17]: inactive
- outcome [18]: inactive

Structure (SMILES): CCN(CC)CCOCCOC(=O)C1(c2ccccc2)CCCC1
- Potency [20]: inactive
- outcome [3]: inactive
- outcome [4]: inactive
- Potency [13]: inactive
- Potency [5]: inactive
- outcome [6]: inactive
- outcome [7]: inactive
- Potency [8]: inactive
- outcome [15]: inactive
- Potency [11]: inactive
- Potency [12]: inactive

Structure (SMILES): CCOC(=O)c1cccc(N)c1
- Potency [1]: inactive
- Potency [2]: inactive
- outcome [4]: inactive
- Potency [13]: inactive
- Potency [5]: inactive
- outcome [6]: inactive
- outcome [7]: inactive
- Potency [10]: inactive
- Potency [14]: inactive
- Potency [11]: inactive
- Potency [12]: inactive
- outcome [17]: inactive
- outcome [18]: inactive

Structure (SMILES): N[C@@H](C(=O)N[C@@H]1C(=O)N2C(C(=O)O)=C(Cl)CS[C@H]12)c1ccccc1
- Potency [1]: inactive
- Potency [2]: inactive
- ratio activity, negative = inhibition [19]: 6.67% [at 13.2 µM] (inactive)
- activity change, negative = cytotoxicity [4]: 0.956% [at 13.2 µM] (inactive)
- activation [13]: -0.175% [at 8.36 µM] (inactive)
- viability change, negative = cytotoxic [5]: 3.71% [at 8.36 µM] (inactive)
- activity change, negative = cytotoxicity [6]: -29.5% [at 13.2 µM] (inactive)
- activation [7]: -0.803% [at 13.2 µM] (inactive)
- activity change, negative = cytotoxicity [8]: 12.6% [at 13.2 µM] (inactive)
- activation [9]: 0.732% [at 13.2 µM] (inactive)
- viability change, negative = cytotoxic [10]: 10.2% [at 13.7 µM] (inactive)
- activity change, negative = inhibition [15]: -0.0054% [at 13.2 µM] (inactive)
- viability change, negative = cytotoxic [11]: 3.28% [at 13.2 µM] (inactive)
- activation [16]: 0.369% [at 13.2 µM] (inactive)
- activity change, negative = cytotoxicity [12]: 6.46% [at 13.2 µM] (inactive)
- activation [17]: 4.64% [at 13.4 µM] (inactive)
- activity change, negative = inhibition [18]: 2.28% [at 6.95 µM] (inactive)

Structure (SMILES): NC(=O)c1cn(Cc2c(F)cccc2F)nn1
- Potency [2]: inactive
- outcome [4]: inactive
- Potency [5]: inactive
- outcome [6]: inactive
- outcome [7]: inactive
- Potency [8]: inactive
- outcome [9]: inactive
- outcome [15]: inactive
- Potency [11]: inactive
- outcome [16]: inactive
- Potency [12]: inactive
- outcome [17]: inactive
- outcome [18]: inactive

Structure (SMILES): COc1ccc(CCN(C)CCCC(C#N)(c2cc(OC)c(OC)c(OC)c2)C(C)C)cc1OC (centres undefined)
- Potency [20]: inactive
- Potency [2]: inactive
- outcome [4]: inactive
- Potency [13]: inactive
- Potency [5]: inactive
- outcome [7]: inactive
- Potency [8]: inactive
- outcome [9]: inactive
- Potency [10]: inactive
- Potency [11]: inactive
- Potency [12]: inactive
- outcome [17]: inactive
